From PubChem BioAssay
An excerpt weighted towards active compounds, which were near 4.6% of everything screened.
TIM10 inh: growth inhibitors of TIM10 yeast strain; S. cerevisiae TIM10 strain growth, BacTiter-Glo luminescence, 24 h; hit rate 1.4% among 330,000; inhibition, % at 10 µM; AID 463195;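 active = inhibition of 40% or more at the single tested concentration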;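 note: wild-type TIM10 isogenic control strain grown at permissive 25 °C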
PfHsp90 set2: growth inhibition of yeast expressing Plasmodium Hsp90; S. cerevisiae expressing PfHsp90, BacTiter-Glo ATP, 48 h; yeast lacking PDR1 and PDR3 efflux regulators; hit rate 0.32% among 310,000; AID 504621; inhibition, % at 9.4 µM;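 active = every replicate shows inhibition above about 80%, whatever the replicate mean, limit read from the data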;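 note: 0% = DMSO neutral controls and 100% = 20 µM radicicol positive controls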
tim10-1 inh: inhibits growth of tim10-1 mutant yeast; S. cerevisiae tim10-1 ts strain growth, BacTiter-Glo, 24 h; hit rate 2.2% among 330,000; inhibition, % at 20 µM;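 active = inhibition of at least 40%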;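 note: mutant grown at 25 °C; 0% = DMSO wells with yeast and 100% = wells holding no yeast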
SKKanGAS inh: blocks kanamycin growth of S. pyogenes SKKanGAS strain; inhibition, % at 7.5 µM; BacTiter-Glo, 6 h; hit rate 1.3% among 300,000;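 active = mean replicate score, as percent of positive control median, at least 50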;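 note: strain carries kanamycin resistance gene driven by streptokinase promoter and grows in 40 µg/ml kanamycin; loss of luminescence reflects streptokinase promoter inhibition or plain growth inhibition; 0% = median of DMSO wells and 100% = positive control at its reference dose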
tim23-1 inh: inhibits growth of tim23-1 mutant yeast | S. cerevisiae tim23-1 growth, BacTiter-Glo luminescence, 24 h | inhibition, % at 20 µM | hit rate 1.3% among 330,000 | AID 463212;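 active = growth inhibition of the mutant yeast at or above 50%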;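 note: temperature-sensitive mutant grown at 25 °C; plate controls were DMSO-treated mutant yeast for no effect and medium wells lacking yeast for full effect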
NALP3 yeast inh: blocks the NALP3 inflammasome reconstituted in yeast. Yeast reconstituted NLRP3/ASC/caspase-1, beta-gal luminescence, 24 h. inhibition, % at 10 µM. hit rate 0.39% among 330,000;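 active = inhibition of 50% or more; inactive = inhibition below 50%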;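 note: plate controls were induced DMSO wells for no effect and uninduced yeast grown without galactose for full effect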
NALP3 confirm: confirmation of NALP3 inhibitors in yeast | hit rate 81% among 1,300 | inhibition, % at 10 µM | yeast expressing human NALP3, luminescence | shares compounds with NALP3 yeast inh; in the data active = inhibition above about 48%
Casp1 ASC ctr: counter-screen for NALP3 inhibitors: yeast caspase-1-ASC; shares compounds with NALP3 yeast inh; yeast expressing Caspase-1-ASC, luminescence counter screen; inhibition, % at 10 µM; hit rate 66% among 1,000; AID 488784
NALP3 retest: confirmation retest of NALP3 inhibitors in yeast; inhibition, % at 10 µM; yeast expressing human NALP3, luminescence read-out; hit rate 53% among 1,000; shares compounds with NALP3 yeast inh
* = called active by the depositor; . = no result given. Cut-off read from the data, not from the text of the source, unless noted: active = inhibition above about 50%; inactive = the rest.

SMILES	TIM10 inh	PfHsp90 set2	tim10-1 inh	SKKanGAS inh	tim23-1 inh	NALP3 yeast inh	NALP3 confirm	Casp1 ASC ctr	NALP3 retest
COCCCNC(=O)c1ccccc1Oc1ccccc1	12.3	-34.2	3.6	-0.3	3.1	2.9	.	.	.
CCCCCCCCNc1ncnc2ccccc12	12.9	-3.3	-27.4	-2.2	20.2	81.6*	76.3*	79.8*	78.8*
O=C1c2ccsc2SCCN1Cc1ccc(Cl)cc1	-2.2	28.6	10.4	-0.9	35.4	79.4*	83.5*	88.4*	79.8*
COc1cccc(OC)c1C(=O)Nc1cccc(C(C)=O)c1	-6.5	5.1	15.8	0.7	1.9	9.4	.	.	.
CCCCn1c(N)c(N(CCOC)C(=O)CCCc2nc3ccccc3c(=O)[nH]2)c(=O)[nH]c1=O	-2.7	.	-6.2	12.8	15.1	1.5	.	.	.
CCOC(=O)c1c(-c2ccccc2)nc2ccccn12	15.7	-9.5	19.7	1.0	14.8	96.9*	98.6*	99.1*	98.8*
O=C(c1ccc(CS(=O)Cc2ccc(Cl)cc2)o1)N1CCN(c2ccc(F)cc2)CC1 (centres undefined)	7.2	4.3	30.2	8.5	18.4	0.0	.	.	.
CC1=C(C(=O)OCc2ccccc2)C(c2ccccc2OS(=O)(=O)c2ccc([N+](=O)[O-])cc2)NC(=O)N1CCCC(=O)O (centres undefined)	17.1	-5.7	17.2	15.1	10.1	17.6	.	.	.
CC(=O)N1CCOc2ccc(S(=O)(=O)N3CCC(C(=O)NCc4ccccc4)CC3)cc21	13.4	3.1	-8.4	2.3	-8.0	17.6	.	.	.
Cc1cc(=O)oc2c(O)c(O)ccc12	.	-16.7	.	.	.	.	.	.	.
Cc1ccnc2c1ccc1ccccc12	-6.6	-8.8	11.9	-7.6	18.9	17.4	.	.	.
COc1cccc(NC(=O)c2cnn(-c3ccccc3)c2C)c1	0.8	14.6	-2.9	-7.2	21.9	51.1*	59.0*	50.0	43.8
O=C(c1cccs1)N1CCN(Cc2ccccc2[N+](=O)[O-])CC1	-2.6	-14.0	30.6	0.3	20.6	28.1	.	.	.
COc1ccc(NC(=O)c2cc3ccccc3o2)cc1	11.6	-0.6	-10.7	-5.2	39.7	55.3*	79.2*	66.4*	61.4*
O=C1CCC(=O)N1c1ccc(-c2nc3ccccc3s2)cc1	-6.1	3.1	15.6	5.9	5.1	20.1	.	.	.
COc1ccc(CC(=O)O/N=C(\N)c2ccccn2)cc1OC	4.4	-15.0	23.6	-18.7	-1.1	15.0	.	.	.
CC1=CC(c2ccc(Cl)cc2)n2nc(NC(=O)CCC(=O)O)nc2N1 (centres undefined)	12.6	23.1	-12.3	0.1	6.6	-1.3	.	.	.
Clc1nnc(N/N=C/c2ccccc2)c2ccccc12	15.7	-7.3	20.5	-4.5	9.7	60.1*	71.3*	49.0	33.5
Cc1ccc(N(C)S(=O)(=O)c2ccc3c(c2)NC(=O)C(C)S3)cc1 (centres undefined)	10.1	-10.1	21.9	-3.1	29.4	-19.5	.	.	.
O=C(CSc1ncnc2c1oc1ccccc12)NCc1ccc(F)cc1	-17.7	-22.5	7.3	5.9	26.0	55.4*	63.4*	43.1	28.7
CCN(CC(=O)NCc1cccs1)S(=O)(=O)c1cccc(Br)c1	-2.9	.	-1.7	.	13.6	20.2	.	.	.
CCCOc1cc(C)c(S(=O)(=O)N2CCOCC2)cc1C	8.7	.	7.9	-1.9	18.3	57.4*	52.2*	.	.
CCCCCCCCCCS(=O)(=O)N/N=C/c1ccc(O)cc1	20.5	-3.5	31.0	4.0	-21.5	50.3*	69.8*	44.2	46.6
O=c1[nH]c2ccccc2n2c(=S)[nH]nc12	19.5	3.7	-8.6	0.0	6.1	6.6	.	.	.
O=C(NNC(=O)c1ccc(Oc2ccc(C3SCCS3)cc2)o1)c1ccc(Cl)cc1	-4.7	3.4	-0.1	7.5	0.7	53.1*	34.2	.	.
SMILES	TIM10 inh	PfHsp90 set2	tim10-1 inh	SKKanGAS inh	tim23-1 inh	NALP3 yeast inh	NALP3 confirm	Casp1 ASC ctr	NALP3 retest
Cc1ccc(-c2n[nH]c(=S)nc2-c2ccc(C)cc2)cc1	.	-11.9	.	0.6	.	.	.	.	.
Cn1nc(NC(=O)CC(C)(C)CC(=O)O)c2ccccc21	-13.7	-7.4	0.0	-8.8	18.1	7.3	.	.	.
Oc1ccc(Br)cc1-c1cc(-c2ccccc2F)[nH]n1	26.5	-18.9	16.9	14.3	-2.1	7.6	.	.	.
COc1ccccc1NS(=O)(=O)c1cc(C(=O)NCC(c2ccco2)N2CCCCC2)ccc1C (centres undefined)	5.5	6.0	-3.1	-2.3	-6.0	-2.1	.	.	.
CC(c1ccccc1)N1C(=O)OC(C)(C)C1(C)O (centres undefined)	-1.0	3.7	15.8	.	15.0	-14.0	.	.	.
O=C(Nc1ccccc1)c1cc2ccccc2o1	-5.1	0.1	-8.7	14.3	35.4	52.4*	50.8*	53.1*	53.0*
CC1CCCCC1NC(=O)COc1ncnc2sccc12 (centres undefined)	.	5.8	.	.	.	.	.	.	.
O=c1oc2ccccc2cc1-c1ccc(O)cc1	7.7	-5.1	-7.3	-7.3	31.4	51.5*	49.0	.	.
C[C@H](CO)N1C[C@H](C)[C@H](CN(C)Cc2ccncc2)Oc2ccc(NC(=O)Nc3ccc(C(F)(F)F)cc3)cc2CC1=O	-0.9	-12.4	7.3	.	9.0	11.2	.	.	.
O=C1C(=C(c2ccccc2)c2ccccc2)Nc2ccccc21	5.9	12.5	-10.8	10.4	27.2	62.2*	7.9	.	.
COc1cccc(NC(=O)COc2nc3ccccc3nc2C)c1	-7.1	-0.4	10.4	-0.2	-6.4	12.0	.	.	.
Cn1ncc2c(Nc3ccc(-c4ccccc4)cc3)ncnc21	19.1	-6.6	-22.3	16.7	44.9	50.9*	51.9*	59.6*	53.7*
COc1ccc2c(c1)CCC/C2=N/OC(=O)c1ccccc1OC	23.8	-11.9	27.7	-4.0	42.9	17.1	.	.	.
COc1ccc(-c2ccc(C(c3c(C)[nH][nH]c3=O)c3c(C)[nH][nH]c3=O)o2)c([N+](=O)[O-])c1	10.2	14.9	11.5	.	30.7	7.1	.	.	.
O=C(Nc1ccc(Cl)cc1Cl)c1cc2ccccc2o1	-12.2	-26.9	2.4	-4.4	7.2	16.7	.	.	.
COCCCNC(=O)CN1C(=O)COc2ccc(S(=O)(=O)N3CCOCC3)cc21	6.8	21.4	-9.3	-1.1	2.5	4.2	.	.	.
COc1ccc(CNC(=O)[C@]2(C)CCC[C@@]3(C)C4CC[C@@]5(C)C[C@]4(CCC32)CC5=O)cc1 (some centres undefined)	-52.6	.	-14.5	.	12.9	51.3*	35.1	.	.
CC(C(=O)NCCC1=CCCCC1)c1ccc([N+](=O)[O-])cc1 (centres undefined)	-5.9	14.4	16.9	6.4	-14.1	50.8*	61.5*	47.9	28.6
Cc1cccc(N2CCN(CC(O)COc3ccccc3Cl)CC2)c1 (centres undefined)	12.8	-6.4	-2.7	9.1	28.8	50.4*	64.2*	37.2	45.9
